ASM inhibitor: Inhibitors of Secretory Acid Sphingomyelinase (S-ASM): qHTS | Sphingomyelin phosphodiesterase (Homo sapiens), P17405 | placental ASM, HMU-PC fluorogenic substrate, 60 min | Potency, µM (top dose mostly 57.5 µM), for the others: top-dose activity change, negative = inhibition, hits mostly inhibitors | 0.006% of 340,000 active; further: potency means the concentration at half of the fitted maximal effect
Target sequence (P17405 47-631 limits assumed): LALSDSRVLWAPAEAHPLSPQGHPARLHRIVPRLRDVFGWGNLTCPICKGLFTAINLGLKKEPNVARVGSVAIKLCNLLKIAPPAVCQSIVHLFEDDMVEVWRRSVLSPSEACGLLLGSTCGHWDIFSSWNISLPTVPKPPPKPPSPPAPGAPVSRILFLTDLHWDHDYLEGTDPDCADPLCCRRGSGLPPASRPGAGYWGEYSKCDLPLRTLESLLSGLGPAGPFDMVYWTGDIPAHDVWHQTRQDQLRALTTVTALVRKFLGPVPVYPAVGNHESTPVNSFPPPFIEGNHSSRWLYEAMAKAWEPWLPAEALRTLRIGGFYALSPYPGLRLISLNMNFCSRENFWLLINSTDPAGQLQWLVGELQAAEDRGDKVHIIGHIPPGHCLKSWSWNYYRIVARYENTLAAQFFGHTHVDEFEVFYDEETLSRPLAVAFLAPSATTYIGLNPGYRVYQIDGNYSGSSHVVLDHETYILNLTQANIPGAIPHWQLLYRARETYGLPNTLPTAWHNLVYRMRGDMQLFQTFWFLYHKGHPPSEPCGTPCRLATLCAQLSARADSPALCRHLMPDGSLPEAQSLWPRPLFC
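Human placenta-derived ASM preincubated with compound 10 min at room temperature, then reacted with 9 uM (final) fluorogenic HMU-PC substrate for 60 min at 37 C. Stop solution raises pH to 10; fluorescence read at Ex 386/Em 447 nm.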
HepG2 tox: qHTS for Inhibitors of TGF-b: Cytotox Counterscreen | HepG2 CAGA-GFP viability, ATP luminescence, 18 h | 0.76% of 410,000 active | Potency, µM (doses to about 46.1 µM), for the others: top-dose activity change, negative = cytotoxicity, most hits filed as cytotoxic; further: potency means the concentration at half of the fitted maximal effect
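HepG2 CAGA-GFP cells (1000/well, DMEM with 1% FBS) received compound, then TGF-beta at 500 pg/mL final, and were incubated 18 hours at 37 degrees C. Viability was read by CellTiter-Glo luminescence. Media-only wells were set as complete cell-killing and DMSO as no toxicity.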
TGFb SMAD3 inh: qHTS for Inhibitors of TGF-b; 1.2% of 410,000 active; HepG2 CAGA-GFP TGF-b/SMAD3 reporter, GFP fluorescence, 18 h; TGF-beta stimulated, 500 pg/mL final; AID 588855, 2011; Potency, µM (highest dose often 46.1 µM), without a hit: top-dose activity, negative = inhibition, usual class: inhibitors; further: potency means the concentration at half of the fitted maximal effect; on the % scale 0 is the no-effect control and ±100 the full control effect; nearly all actives have a fitted effect of over 65% in size
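Cell-based qHTS in HEPG2 carrying a CAGA-GFP Smad reporter; compounds added before 500 pg/mL final TGF-beta, 18 h incubation at 37 degrees C, GFP fluorescence quantified per cell by imaging cytometry.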
IL-1B inflam inh: qHTS for Inhibitors of Inflammasome Signaling: IL-1-beta AlphaLISA Primary Screen. THP-1 LPS/ATP IL-1B secretion, AlphaLISA, 16 h; hits give low values. activity change, % at 57.5 µM. 4.7% of 360,000 active. AID 743279, 2014; in the data active means activity change below about -50%; inconclusive means mostly about -30% to -49%; further: on the % scale 0 is the no-effect control and ±100 the full control effect
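Secreted IL-1B measured by AlphaLISA bead assay after 16 h compound exposure of THP-1 cells; compounds (final up to 57.5 uM) added 1 h before LPS (250 ng/mL) and ATP (1.25 mM) stimulation; lower signal means less secretion.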
TDP1 cell noCPT: qHTS for Inhibitors of human tyrosyl-DNA phosphodiesterase 1 (TDP1): qHTS in cells in absence of CPT; DT40 Tdp1-/- hTDP1 cells, no CPT, ATP luminescence, 48 h; Potency, µM (titrated, usually from 46.2 µM), without a hit: at the highest dose activity change, negative = growth inhibition, usual class: inhibitors; 15% of 420,000 active; AID 686978, 2013; further: potency means the concentration at half of the fitted maximal effect; on the % scale 0 is the no-effect control and ±100 the full control effect; nearly all actives have a fitted effect of over 55% in size
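No-CPT arm: Tdp1-/-;hTDP1 DT40 cells (400/well) plus compounds, incubated ≥48 hr at 37 °C. Readout CellTiter-Glo luminescence.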
DT40 TDP1 CPT: qHTS for Inhibitors of human tyrosyl-DNA phosphodiesterase 1 (TDP1): qHTS in cells in presence of CPT; chicken DT40 Tdp1-/-;hTDP1 cells + 20 nM CPT, ATP luminescence, 48 h; Potency, µM (titrated, usually from 46.2 µM), for inactives: at the highest dose activity change, negative = growth inhibition, hits mostly inhibitors; 12% of 420,000 active; AID 686979, 2013; further: potency means the concentration at half of the fitted maximal effect; on the % scale 0 is the no-effect control and ±100 the full control effect; nearly all actives have a fitted effect of over 55% in size
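Chicken DT40 Tdp1-/- cells complemented with human TDP1, 400 cells/well, exposed to compounds plus 20 nM camptothecin for at least 48 h at 37 C; viability read as ATP content by CellTiter-Glo luminescence.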
* = called active by the depositor; i = inactive; ? = inconclusive; . = no result given; ! = a repeat was not active. This is a sample that favours compounds with a hit; in the whole collection about 19% have one here. Unless noted, the call rests on the fitted dose curve; in most records, active means well fitted curve in the direction sought with a large enough effect; inconclusive means small, poorly fitted or top-dose-only effect, or another doubt; inactive means no such curve, though single readings can be large; an effect the other way counts as inactive or inconclusive.

SMILES	ASM inhibitor	HepG2 tox	TGFb SMAD3 inh	IL-1B inflam inh	TDP1 cell noCPT	DT40 TDP1 CPT
CCCNc1nc2c(c(=O)n(C)c(=O)n2C)n1Cc1ccc(F)cc1	-2%	-3%	-28%	13	9.2µM*	6.5µM*
COCCn1cnc2c(c1=O)c1nc3ccccc3nc1n2/N=C/c1cccc(OC)c1	118%	-42%	0%	0	12µM*	13µM*
C/C(=N\NC(=S)NC(C)C)c1ccc(Cl)c([N+](=O)[O-])c1	6%	-32%	?	-92*	18µM*	18µM*
O=S(=O)(Nc1ccc(F)c(Cl)c1)c1ccc(Br)s1	.	-36%	?	.	?	?
Cc1c(C(=O)Nc2ccc(S(=O)(=O)NCC3CCCO3)cc2)cccc1[N+](=O)[O-] (stereo unspecified)	-2%	-8%	-10%	-14	?	?
COc1ccc(O)c(/C=N/Nc2nc(Nc3ccccc3)nc(-n3nc(C)cc3C)n2)c1	-25%	-48%	?	-23	0.52µM*	0.58µM*
COc1ccc(OC)c(Nc2nc(-c3cccs3)cs2)c1	?	-38%	-17%	?	-20%	-1%
CCOc1ccc(S(=O)(=O)N2CCCCC2)c2ccccc12	-7%	-76%	0%	12	21µM*	18µM*
COc1cc(/C=C2\CC(C(C)(C)C)C/C(=C\c3cc(OC)c(OC)c(OC)c3)C2=O)cc(OC)c1OC (stereo unspecified)	?	-71%	11µM*	-98*	9.2µM*	15µM*
CC1CN(S(=O)(=O)c2ccc(F)cc2)C(C)N1C(=O)N1CCOCC1 (stereo unspecified)	3%	-4%	-8%	11	-12%	-5%
CN1c2ccccc2-c2nc(SCC(=O)Nc3ccccc3)ncc2S1(=O)=O	.	-27%	-39%	.	18µM*	?
COc1ccccc1CN(Cc1nc2ccccc2c(=O)[nH]1)S(=O)(=O)c1ccc2ccccc2c1	-7%	-23%	?	-26	5.6µM*	3.7µM*
O=C(CN1CCN(C(C(=O)Nc2cc(C(F)(F)F)ccc2Cl)c2ccccc2)CC1)NC1CC1 (stereo unspecified)	-1%	-10%	-9%	0	?	21µM*
CC(=O)Nc1cccc(NC(=O)C(=O)c2cn(CC(=O)N3CCCCC3)c3ccccc23)c1	-8%	-4%	-9%	-3	?	23µM*
Cn1c(-c2cc(Cl)ccc2O)nc2c1c(=O)[nH]c(=O)n2Cc1ccccc1	-3%	-10%	5%	60	13µM*	18µM*
Cc1ccc(-c2nc3cc(Cl)ccc3o2)cc1NC(=O)COc1ccccc1C	.	1%	-1%	.	11µM*	8.9µM*
Cc1ccc2c(c1)cc1c(=O)n(CC(=O)NC(C)CCc3ccccc3)nc(C)n12 (stereo unspecified)	.	10%	-2%	.	-16%	-7%
CC1CCN(c2nc3c(S(=O)(=O)c4ccccc4)nnn3c3ccc(Cl)cc23)CC1	.	4%	0%	.	18µM*	16µM*
CC(NC(=O)Cc1ccc(-c2ccccc2)cc1)c1ccccc1 (stereo unspecified)	-2%	-42%	-9%	-22	?	26µM*
Cc1noc(C)c1COc1cccc(C(=O)OCC(=O)N2CC(=O)Nc3ccccc32)c1	-3%	-2%	-2%	83	0.65µM*	0.58µM*
COc1ccc(/C=N/NC(=O)c2ccc(NC(C)=O)cc2)cc1COc1ccc(F)cc1F	3%	-6%	4%	0	-14%	?
COc1ccc(N2CCN(C(=O)c3cnn(-c4ccc(F)cc4)c3-n3cccc3)CC2)cc1	.	5%	1%	.	.	.
COCCNc1nc2c(c(=O)n(Cc3cccc(Cl)c3)c(=O)n2C)n1C	0%	7%	8%	37	?	?
CCOC(=O)N1CCN(C(=O)COC(=O)c2ccccc2NCCO)CC1	i	-2%	1%	1	10%	27%
CCc1ccccc1NC(=O)CN1CCN(C(=O)CNC(=O)c2ccc(-c3ccccc3)cc2)CC1	-2%	-25%	?	-3	7.3µM*	4.6µM*
SMILES	ASM inhibitor	HepG2 tox	TGFb SMAD3 inh	IL-1B inflam inh	TDP1 cell noCPT	DT40 TDP1 CPT
O=c1cc(-c2ccccc2Cl)oc2ccc([N+](=O)[O-])c(O)c12	-12%	-36%	-10%	11	?	?
COc1ccc(-n2nnc(-c3nc(-c4ccc5c(c4)OCO5)no3)c2C)cc1Cl	.	2%	.	.	-3%	-3%
Cc1ccc(N2CC(NC(=O)c3ccc(Br)o3)CC2=O)cc1C (stereo unspecified)	.	-8%	-6%	.	?	-24%
CCOCCCNC(=O)CCCn1nc(C)n2c(cc3sccc32)c1=O	-9%	-26%	3%	-22	-10%	-20%
Nc1ccc(-c2nc3ccc(N)cc3s2)cc1	i	-26%	-14%	-80*	?	-12%
CCn1c(=N)n(CC(=O)c2ccc(Cl)c(Cl)c2)c2ccccc21	-8%	-70%	?	-73*	21µM*	26µM*
CC1CCN(C(=O)c2c(NC(=O)c3ccccc3Cl)sc3c2CCC(C(C)(C)C)C3)CC1 (stereo unspecified)	.	-7%	-6%	.	1%	0%
COCCOc1ccc(C(F)(F)F)cc1N	-3%	0%	17%	-1	-1%	-1%
CC(=O)c1ccc2c(c1)c(C#N)c1ccccc1[n+]2[O-]	39%	-22%	-20%	7	18µM*	13µM*
CC(C)(C)N(Cc1ccccc1)C(=O)CSc1ncn[nH]1	0%	6%	-3%	2	-20%	?
CCC1C(=O)CC(c2ccc([N+](=O)[O-])cc2)NC1c1ccc([N+](=O)[O-])cc1 (stereo unspecified)	-7%	-4%	?	-100*	?	?

High-throughput results: PubChem BioAssay, National Center for Advancing Translational Sciences (NCATS)
